These results are taken from PubChem BioAssay (Tox21).

Unmarked numbers belong to inactive results. Records with an inconclusive call do not appear. Activity calls are given as the source filed them. Unless noted, calls come from the whole dose curve; as a rule, active = well fitted curve in the direction sought with a large enough effect in the repeat runs; inconclusive = weak or mixed curves; inactive = no such curve, though single readings can be large; an effect the other way counts as inactive or inconclusive.

Test [1] is described as follows: qHTS assay to test for compound auto fluorescence at 535 nm (green) in HEK293 cells (AID 720680).
Test [2] in a line: qHTS assay to test for compound auto fluorescence at 460 nm (blue) in HEK293 cell free culture (AID 720681). Put shortly:
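Test compounds were pinned into cell-free culture medium (DMEM with 10% FBS) and fluorescence was read directly at Ex/Em 405/460 nm. Signals were expressed as fluorescence equivalents of triamterene, with DMSO vehicle as control.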

The nature of test [3]: qHTS assay to test for compound auto fluorescence at 535 nm (green) in HEK293 cell free culture (AID 720682). In short, it runs like this:
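Read-out: 485/535 nm fluorescence intensity, calibrated against fluorescein. Medium only (DMEM + 10% FBS, no cells); test compound or DMSO vehicle added by pintool before plate reading.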

The nature of test [4]: qHTS assay to test for compound auto fluorescence at 590 nm (red) in HEK293 cell free culture (AID 720683). In short, it runs like this: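 Tox21 10K library compounds were pinned into cell-free DMEM with 10% FBS and fluorescence was read at excitation 540 nm. Activity is expressed as Rose Bengal sodium equivalency.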
The nature of test [5]: qHTS assay to test for compound auto fluorescence at 590 nm (red) in HepG2 cell free culture (AID 720684). In short, it runs like this: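 Measured in medium alone (MEM containing 10% FBS) following pintool addition of compound; emission at 590 nm with 540 nm excitation, referenced to Rose Bengal sodium.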
Test [6] can be described thus: qHTS assay to test for compound auto fluorescence at 460 nm (blue) in HepG2 cell free culture (AID 720685). Put shortly: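 Compound (23 nL) or DMSO pinned into cell-free MEM with 10% FBS; blue fluorescence read at 405/460 nm excitation/emission, expressed as auto-fluorescence equivalency to triamterene.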
Test [7] in a line: qHTS assay to test for compound auto fluorescence at 535 nm (green) in HepG2 cell free culture (AID 720686).
A short description of test [8]: qHTS assay to test for compound auto fluorescence at 460 nm (blue) in HepG2 cells (AID 720687). In short, it runs like this: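 Cells (2,000/well in MEM with 10% FBS) attached overnight at 37 C, then were exposed to compound or DMSO for 1 hr at 37 C, 5% CO2. Fluorescence read at Ex/Em 405/460 nm, expressed as triamterene-equivalent signal.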
Test [9] has as its target Glucocorticoid receptor (Homo sapiens) (UniProt P04150). The test can be described thus: qHTS assay to identify small molecule agonists of the glucocorticoid receptor (GR) signaling pathway (AID 720691; active = well fitted activation curve with a large enough effect in the signal ratio in the repeat runs, not every such curve was filed as active; the % refers to the signal ratio; note: potency is the fitted concentration of half-maximal effect). Put shortly:
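GR-bla HeLa cells carrying a GRE-driven beta-lactamase reporter, exposed to compounds for 18 h at 37 C. Reporter activation read as fluorescence after 2 h with LiveBLAzer B/G FRET substrate at room temperature.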

The target is the same in test [10]. The test can be described thus: qHTS assay to identify small molecule antagonists of the glucocorticoid receptor (GR) signaling pathway (AID 720692; active = well fitted inhibition curve with a large enough effect in the signal ratio in the repeat runs, not every such curve was filed as active; the % refers to the signal ratio; note: potency is the fitted concentration of half-maximal effect). Put shortly: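 GR-bla HeLa cells carrying a GRE-driven beta-lactamase reporter received compound after 4 h plating, then dexamethasone (5 nM final). After 18 h at 37C, the FRET substrate was loaded for 2 h at room temperature and fluorescence read.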

Test [11] in a line: qHTS assay to identify small molecule antagonists of the glucocorticoid receptor (GR) signaling pathway - cell viability counter screen (AID 720693). Note: nearly all actives have a fitted effect of over 55% in size.
Test [12] is described as follows: qHTS assay for identifying genotoxic compounds that show differential cytotoxicity against isogenic chicken DT40 cell lines with known DNA damage response pathways - wild type cell line (AID 743012). Note: nearly all actives have a fitted effect of over 60% in size. Note: potency is the fitted concentration of half-maximal effect. Put shortly: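 Wild-type DT40 cells (300/well) exposed to compounds for 40 hours at 37 C/5% CO2. Viability read by CellTiter-Glo luminescence after 30 min at room temperature.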

A short description of test [13]: qHTS assay for identifying genotoxic compounds that show differential cytotoxicity against isogenic chicken DT40 cell lines with known DNA damage response pathways - Rev3 mutant cell line (AID 743014). Note: nearly all actives have a fitted effect of over 55% in size. Note: potency is the fitted concentration of half-maximal effect.
Test [14] is described as follows: qHTS assay for identifying genotoxic compounds that show differential cytotoxicity against isogenic chicken DT40 cell lines with known DNA damage response pathways - Rad54/Ku70 mutant cell line (AID 743015). Note: nearly all actives have a fitted effect of over 60% in size. Note: potency is the fitted concentration of half-maximal effect.
The nature of test [15]: qHTS assay to identify small molecule antagonists of the androgen receptor (AR) signaling pathway - cell viability counter screen (AID 743033; note: nearly all actives have a fitted effect of over 45% in size).
For test [16], the target named is Androgen receptor (Homo sapiens) (UniProt P10275). In words: qHTS assay to identify small molecule agonists of the androgen receptor (AR) signaling pathway (AID 743036; active = well fitted activation curve with a large enough effect in the signal ratio in the repeat runs, with a control signal flat, not every such curve was filed as active; the % refers to the signal ratio). In short, it runs like this:
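HEK293 cells stably carrying a UAS-driven beta-lactamase reporter (GeneBLAzer AR-UAS-bla-GripTite) were plated at 2,000 cells/well, rested 4 h at 37C, then exposed to compounds in DMSO for 16 h. LiveBLAzer B/G FRET substrate was added for 2 h at room temperature; fluorescence read.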

For test [17] the target is unchanged. The test can be described thus: qHTS assay to identify small molecule agonists of the androgen receptor (AR) signaling pathway using the MDA cell line (AID 743040; note: nearly all actives have a fitted effect of over 20% in size; note: potency is the fitted concentration of half-maximal effect). Put shortly:
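Luminescence from ONE-Glo, read after 30 min at room temperature, reflects MMTV-driven luciferase in MDA-kb2 cells (AR- and GR-responsive). Treatment lasted 16 h at 37C, 0% CO2.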

Test [18] can be described thus: qHTS assay to identify small molecule antagonists of the androgen receptor (AR) signaling pathway using the MDA cell line - cell viability counter screen (AID 743041; note: nearly all actives have a fitted effect of over 45% in size; note: potency is the fitted concentration of half-maximal effect). In short, it runs like this:
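Viability counter screen run alongside the AR antagonist reporter: cells seeded 5 h before compound, R1881 added, 16 h incubation at 37C without CO2, fluorescent CellTiter-Fluor signal quantified.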

In test [19] the target is Androgen receptor (Homo sapiens) (UniProt P10275). In words: qHTS assay to identify small molecule antagonists of the androgen receptor (AR) signaling pathway using the MDA cell line (AID 743042; note: nearly all actives have a fitted effect of over 55% in size). In short, it runs like this:
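MDA-kb2 cells (human breast carcinoma, stably carrying an MMTV-luciferase reporter responsive to AR and GR) were plated at 3,000 cells/well and preincubated 5 hr at 37C, then given compound plus R1881 agonist for 16 h. ONE-Glo luminescence was read.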

Test [20] in a line: qHTS assay to identify small molecule antagonists of the thyroid receptor (TR) signaling pathway - cell viability counter screen (AID 743064). Note: nearly all actives have a fitted effect of over 50% in size. In short, it runs like this: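 GH3.TRE-Luc rat pituitary cells carrying a TRE-luciferase reporter were treated with compound plus 1 nM T3 (final) for 23.5 h at 37 °C. Viability was then read in the same wells by CellTiter-Fluor fluorescence after a further 30 min.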
% is set by controls: 0 for no effect and ±100 for the full control effect.

Chain of Androgen receptor (Homo sapiens) (P10275 whole entry, looked up): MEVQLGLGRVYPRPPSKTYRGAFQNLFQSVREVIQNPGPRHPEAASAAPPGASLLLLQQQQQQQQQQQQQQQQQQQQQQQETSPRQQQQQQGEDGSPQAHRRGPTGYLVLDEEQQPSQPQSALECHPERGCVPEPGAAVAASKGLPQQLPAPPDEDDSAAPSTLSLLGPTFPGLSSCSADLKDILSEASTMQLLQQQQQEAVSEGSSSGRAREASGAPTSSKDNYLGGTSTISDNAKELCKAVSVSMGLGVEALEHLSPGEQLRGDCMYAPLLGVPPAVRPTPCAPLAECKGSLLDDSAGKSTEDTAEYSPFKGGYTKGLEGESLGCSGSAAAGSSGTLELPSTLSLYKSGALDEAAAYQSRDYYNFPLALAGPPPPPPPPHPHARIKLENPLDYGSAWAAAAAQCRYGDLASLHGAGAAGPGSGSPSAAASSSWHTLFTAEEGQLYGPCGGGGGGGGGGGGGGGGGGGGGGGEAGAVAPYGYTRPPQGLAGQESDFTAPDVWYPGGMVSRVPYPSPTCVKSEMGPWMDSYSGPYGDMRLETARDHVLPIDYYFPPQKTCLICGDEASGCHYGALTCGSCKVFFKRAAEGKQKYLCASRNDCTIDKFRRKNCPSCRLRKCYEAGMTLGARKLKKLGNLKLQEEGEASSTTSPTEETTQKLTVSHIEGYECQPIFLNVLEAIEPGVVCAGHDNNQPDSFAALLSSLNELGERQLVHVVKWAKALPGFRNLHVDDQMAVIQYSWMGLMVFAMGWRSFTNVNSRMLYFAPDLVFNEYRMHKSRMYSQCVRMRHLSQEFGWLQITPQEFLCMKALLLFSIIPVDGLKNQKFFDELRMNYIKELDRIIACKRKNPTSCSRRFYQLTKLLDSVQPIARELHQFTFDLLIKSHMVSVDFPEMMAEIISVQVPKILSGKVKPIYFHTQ
Chain of Glucocorticoid receptor (Homo sapiens) (P04150 whole entry, looked up): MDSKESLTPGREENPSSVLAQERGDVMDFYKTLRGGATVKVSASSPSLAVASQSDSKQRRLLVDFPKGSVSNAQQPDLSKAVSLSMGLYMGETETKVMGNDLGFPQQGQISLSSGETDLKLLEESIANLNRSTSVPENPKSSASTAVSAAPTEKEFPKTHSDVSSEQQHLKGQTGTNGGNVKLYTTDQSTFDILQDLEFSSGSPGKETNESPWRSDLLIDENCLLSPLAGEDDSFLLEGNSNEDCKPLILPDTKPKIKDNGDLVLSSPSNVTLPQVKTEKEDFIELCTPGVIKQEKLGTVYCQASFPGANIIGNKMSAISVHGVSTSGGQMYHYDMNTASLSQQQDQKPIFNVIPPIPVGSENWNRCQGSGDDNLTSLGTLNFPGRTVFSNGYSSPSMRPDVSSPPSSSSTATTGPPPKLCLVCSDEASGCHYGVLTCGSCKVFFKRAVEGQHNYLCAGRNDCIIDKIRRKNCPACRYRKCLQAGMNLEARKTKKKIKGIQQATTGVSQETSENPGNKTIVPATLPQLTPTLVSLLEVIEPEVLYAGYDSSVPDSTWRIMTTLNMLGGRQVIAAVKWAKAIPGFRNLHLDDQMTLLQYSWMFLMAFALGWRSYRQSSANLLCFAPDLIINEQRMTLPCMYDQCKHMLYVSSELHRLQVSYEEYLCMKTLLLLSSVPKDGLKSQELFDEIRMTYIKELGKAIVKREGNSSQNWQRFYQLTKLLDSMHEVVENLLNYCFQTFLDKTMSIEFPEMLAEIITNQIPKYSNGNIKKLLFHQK

Turning to `CC1(C)C2=CCCC(C)(C)[C@]23CC[C@H]1C3`, the call in test [1], in test [3], in test [4], in [5] and in test [7] was inactive. Besides, the Potency result in test [2], in [6], in test [8], in test [9], in test [10] and in test [11] was “inactive” each time. Moreover, the Potency entry in [15], in test [16], in test [17], in [18], in test [19] and in [20] was “inactive” throughout. Also, the Potency in [12] is 54.5 µM (active); in test [13], 43.3 µM (active); in test [14], 30.6 µM (active).

With `COCC(O)CO` (stereo not drawn), the call in test [1], in test [3], in [4], in test [5] and in test [7] was inactive. Further, the Potency entry in test [2], in test [6], in test [8], in test [9], in test [10] and in test [11] was “inactive” throughout. The Potency result in test [12], in [13], in [14], in test [15] and in test [18] was “inactive” in each case.

In the case of `CCCC1C(CC)=CC(CC)=CN1c1ccccc1` (stereo not drawn), the compound was classed as inactive in test [1], in [3], in test [4], in [5] and in [7]. The Potency entry in test [2], in test [6], in [8], in test [9], in [11] and in [15] was “inactive” throughout. For the same compound, in test [20], the Potency entry is “inactive”. Further, the Potency was 49 µM (active) in [10]; 2.73 µM (active) in test [12]; 2.17 µM (active) in test [13]; 1.93 µM (active) in [14]; 54.5 µM (active) in test [18].

Consider `CC(=O)[C@H]1CC[C@H]2[C@@H]3C=CC4=CC(=O)CC[C@@]4(C)[C@@H]3CC[C@]12C`, for which the fluorescence, % of fluorescein in test [1] was -0.274% [at 18.6 µM]. Besides, the fluorescence, % of fluorescent control is -0.214% [at 18.6 µM] in [2], -0.0895% [at 18.6 µM] in test [4], -0.0065% [at 18.6 µM] in test [6] and 0.0499% [at 18.6 µM] in [8]. Besides, the activity change in test [3] is -0.278% [at 18.6 µM]. Moreover, the fluorescence, % of Rose Bengal in [5] is -0.458% [at 18.6 µM]. Also, in test [7], the fluorescence, % of fluorescein control is -0.0891% [at 18.6 µM]. For the same compound, the Potency is 0.0007 µM (active) in test [9]; 1.82 µM (active) in test [10]; 4.03 µM (active) in test [12]; 3.59 µM (active) in test [13]; 4.52 µM (active) in test [14]; 9.02 µM (active) in [17]. For the same compound, the Potency entry in test [11], in test [15], in test [18], in test [19] and in [20] was “inactive” throughout.

On to `C/C=C/C=C/CCCCCCCO`, for which the compound was called inactive in [1], in [3], in test [4], in [5] and in test [7]. Besides, the Potency result in test [2], in test [6], in [8], in test [9], in [11] and in test [18] was “inactive” in each case. Besides, the Potency in test [10] was 38.9 µM (active); in test [12] it was 21.7 µM (active); in test [13] it was 30.6 µM (active); in test [14] it was 24.3 µM (active).

Consider `O=S(=O)(c1ccccc1)c1ccc(Cl)cc1`, for which the outcome in [1], in test [3], in test [4], in test [5] and in test [7] was inactive. For the same compound, the Potency result in test [2], in [6], in [8], in test [9], in test [10] and in [11] was “inactive” throughout. Also, the Potency entry in test [15] and in test [20] was “inactive” throughout. Also, the Potency in test [12] is 61.1 µM (active); in [13], 61.1 µM (active); in test [14] it was 48.6 µM (active).
